Measurements published in PubChem BioAssay AID1159580 (chemical genetic matrix, 2015).
In all, about 5,500 compounds went through this assay and about 2,000 (36%) were called active. Roughly 18% stayed inconclusive and do not appear here. Rule as the data show it: active = normalized growth mostly below about 0.91 (no sharp cut-off); inconclusive = no clear call, values can overlap the other calls; inactive = mostly above about 0.92. This is one part of the list.

Test: chemical genetic growth profiling, strain panel (AID 1159580);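 also: tested at 20 µM; growth read once vehicle control cultures reached saturation at 30 °C; 1 = growth at the plate median or of vehicle wells; lower values mean less growth of the strain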
Conditions: S. cerevisiae deletion strains, growth OD

Measured: normalized growth

NNC(=O)c1cccnc1Oc1ccccc1
inactive: locus YAL013W, strain DEP1, hits give low values 1.01 | locus YBR229C, strain ROT2, hits give low values 0.998 | locus YDL101C, strain DUN1, hits give low values 1.03 | locus YDR150W, strain NUM1, hits give low values 1.04 | locus YEL061C, strain CIN8, hits give low values 1.02 | locus YGR078C, strain PAC10, hits give low values 1.02 | locus YHR030C, strain SLT2, hits give low values 1.11 | locus YHR087W, strain rtc3, hits give low values 1.02 | locus YJR043C, strain POL32, hits give low values 1.01 | locus YJR075W, strain HOC1, hits give low values 1.03 | locus YKL190W, strain CNB1, hits give low values 1.02 | locus YLR039C, strain RIC1, hits give low values 1.12 | locus YLR058C, strain SHM2 (second series), hits give low values 1 | locus YLR085C, strain ARP6, hits give low values 1.12 | locus YLR262C, strain YPT6, hits give low values 1.01 | locus YML094W, strain GIM5, hits give low values 1.03 | locus YMR219W, strain ESC1, hits give low values 1.02 | locus YMR263W, strain SAP30, hits give low values 1.02 | locus YNL153C, strain GIM3, hits give low values 1.01 | locus YNL298W, strain CLA4 (second series), hits give low values 1.08 | locus YNL322C, strain KRE1, hits give low values 1.01 | locus YNR030W, strain Alg12, hits give low values 1.03 | locus YPL055C, strain LGE1, hits give low values 1.02 | locus YPL241C, strain CIN2, hits give low values 1.04 | locus YPR135W, strain CTF4, hits give low values 1.14
